Data reported in the supplement of paper PMC8728848.
The full list was thinned out, with the strongest signals kept by preference.

What was measured:
Assay in all cases: glycan array binding signal (z-score within array); higher = stronger binding
Settings in all cases: glycan notation: IUPAC condensed, linker removed
[1] = biological target: Neu5Ac9Ac(a2-3)Gal(b1-4)GlcNAc
Outline: (§1)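 Glycan array binding is given as a within-array Z-score, which can be read as non-binding when negative. The arrays, 3228 of them, came from the Consortium for Functional Glycomics database and were retained only where the protein sequence was available. Z-scores were averaged across arrays of the same protein sequence at different concentrations or buffers and across linkers.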

[2] = biological target: Fuc(a1-2)Gal(b1-3)GlcNAc(b1-2)Man(a1-3)[Fuc(a1-2)Gal(b1-3)GlcNAc(b1-2)Man(a1-6)]Man(b1-4)GlcNAc(b1-4)GlcNAc
Outline: as §1

[3] = biological target: Fuc(a1-2)Gal(b1-4)[Fuc(a1-3)]GlcNAc(b1-2)Man(a1-3)[Fuc(a1-2)Gal(b1-4)[Fuc(a1-3)]GlcNAc(b1-2)Man(a1-6)]Man(b1-4)GlcNAc(b1-4)GlcNAc
Outline: as §1

[4] = biological target: Fuc(a1-2)[GalNAc(a1-3)]Gal(b1-4)GlcNAc
Outline: as §1

[5] = biological target: Fuc(a1-3)[Gal(b1-4)]GlcNAc(b1-4)Gal(b1-4)[Fuc(a1-3)]GlcNAc
Outline: as §1

[6] = biological target: Fuc(a1-3)[Gal3S(b1-4)]Glc6S
Outline: as §1

[7] = biological target: Fuc(a1-3)[GalNAc(b1-4)]GlcNAc
Outline: as §1

[8] = biological target: Fuc(a1-3)[Neu5Ac(a2-3)]Gal(b1-4)GlcNAc(b1-3)GalNAc
Outline: as §1

[9] = biological target: Gal(b1-3)GalNAc(a1-3)[Fuc(a1-2)]Gal(b1-4)GlcNAc
Outline: as §1

[10] = biological target: Gal(b1-3)[Fuc(a1-4)]GlcNAc(b1-2)Man(a1-3)[Gal(b1-3)[Fuc(a1-4)]GlcNAc(b1-2)Man(a1-6)]Man(b1-4)GlcNAc(b1-4)GlcNAc
Outline: as §1

Gal(b1-4)Glc6S = biological target: Gal(b1-4)Glc6S
Outline: as §1

[11] = biological target: Gal(b1-4)GlcNAc(b1-3)Gal(b1-3)GlcNAc
Outline: as §1

[12] = biological target: Gal(b1-4)GlcNAc(b1-3)Gal(b1-4)GlcNAc
Outline: as §1

[13] = biological target: Gal(b1-4)GlcNAc(b1-3)[GlcNAc(b1-6)]Gal(b1-4)GlcNAc
Outline: as §1

Gal6S(b1-4)GlcNAc6S = biological target: Gal6S(b1-4)GlcNAc6S
Outline: as §1

[14] = biological target: GalNAc(b1-4)GlcNAc(b1-2)Man(a1-3)[GalNAc(b1-4)GlcNAc(b1-2)Man(a1-6)]Man(b1-4)GlcNAc(b1-4)GlcNAc
Outline: as §1

GlcA(b1-3)GlcNAc = biological target: GlcA(b1-3)GlcNAc
Outline: as §1

[15] = biological target: GlcNAc(b1-2)Man(a1-3)[GlcNAc(b1-2)Man(a1-6)]Man(b1-4)GlcNAc(b1-4)GlcNAc
Outline: as §1

[16] = biological target: GlcNAc(b1-4)GlcNAc(b1-4)GlcNAc
Outline: as §1

GlcNAc(b1-6)GalNAc = biological target: GlcNAc(b1-6)GalNAc
Outline: as §1

Man(a1-2)Man(a1-3)Man = biological target: Man(a1-2)Man(a1-3)Man
Outline: as §1

[17] = biological target: Neu5Ac(a2-3)Gal(b1-4)GlcNAc(b1-2)Man(a1-3)[GlcNAc(b1-2)Man(b1-4)GlcNAc(b1-2)Man(a1-6)]Man(b1-4)GlcNAc(b1-4)GlcNAc
Outline: as §1

[18] = biological target: Neu5Ac(a2-3)Gal(b1-4)GlcNAc(b1-3)Gal(b1-3)GlcNAc
Outline: as §1

[19] = biological target: Neu5Ac(a2-3)Gal(b1-4)GlcNAc6S
Outline: as §1

[20] = biological target: Neu5Ac(a2-3)Gal(b1-4)[Fuc(a1-3)]GlcNAc6S
Outline: as §1

[21] = biological target: Neu5Ac(a2-3)[Neu5Ac(a2-6)]GalNAc
Outline: as §1

[22] = biological target: Neu5Ac(a2-6)Gal(b1-4)GlcNAc(b1-2)Man(a1-3)[Gal(b1-4)GlcNAc(b1-2)Man(a1-6)]Man(b1-4)GlcNAc(b1-4)GlcNAc
Outline: as §1

[23] = biological target: Neu5Ac(a2-6)Gal(b1-4)GlcNAc(b1-3)Gal(b1-4)GlcNAc
Outline: as §1

[24] = biological target: Neu5Ac(a2-6)Gal(b1-4)GlcNAc6S
Outline: as §1

[25] = biological target: Neu5Ac(a2-8)Neu5Ac(a2-8)Neu5Ac(a2-3)Gal(b1-4)Glc
Outline: as §1

[26] = biological target: Neu5Ac(a2-8)Neu5Ac(a2-8)Neu5Ac(a2-8)Neu5Ac(a2-3)[GalNAc(b1-4)]Gal(b1-4)Glc
Outline: as §1

| Binder | glycan array binding signal (z-score) [1] | glycan array binding signal (z-score) [2] | glycan array binding signal (z-score) [3] | glycan array binding signal (z-score) [4] | glycan array binding signal (z-score) [5] | glycan array binding signal (z-score) [6] | glycan array binding signal (z-score) [7] | glycan array binding signal (z-score) [8] | glycan array binding signal (z-score) [9] | glycan array binding signal (z-score) [10] | glycan array binding signal (z-score) (Gal(b1-4)Glc6S) | glycan array binding signal (z-score) [11] | glycan array binding signal (z-score) [12] | glycan array binding signal (z-score) [13] | glycan array binding signal (z-score) (Gal6S(b1-4)GlcNAc6S) | glycan array binding signal (z-score) [14] | glycan array binding signal (z-score) (GlcA(b1-3)GlcNAc) | glycan array binding signal (z-score) [15] | glycan array binding signal (z-score) [16] | glycan array binding signal (z-score) (GlcNAc(b1-6)GalNAc) | glycan array binding signal (z-score) (Man(a1-2)Man(a1-3)Man) | glycan array binding signal (z-score) [17] | glycan array binding signal (z-score) [18] | glycan array binding signal (z-score) [19] | glycan array binding signal (z-score) [20] | glycan array binding signal (z-score) [21] | glycan array binding signal (z-score) [22] | glycan array binding signal (z-score) [23] | glycan array binding signal (z-score) [24] | glycan array binding signal (z-score) [25] | glycan array binding signal (z-score) [26] |
| --- | --- | --- | --- | --- | --- | --- | --- | --- | --- | --- | --- | --- | --- | --- | --- | --- | --- | --- | --- | --- | --- | --- | --- | --- | --- | --- | --- | --- | --- | --- | --- |
| DC-ASPGR (Homo sapiens), CLC10_HUMAN (protein) LDQNSKFQRDLVTLRTDFSNFTSNTVAEIQALTSQGSSLEETIASLKAEVEGFKQERQAVHSEMLLRVQQLVQDLKKLTCQVATLNNNASTEGTCCPVNWVEHQDSCYWFSHSGMSWAEAEKYCQLKNAHLVVINSREEQNFVQKYLGSAYTWMGLSDPEGAWKWVDGTDYATGFQNWKPGQPDDWQGHGLGGGEDCAHFHPDGRWNDDVCQRPYHWVCEAGLGQTSQESHVEPKSCDKTHTCPPCPAPELLGGPSVFLFPPKPKDTLMISRTPEVTCVVVDVSHEDPEVKFNWYVDGVEVHNAKTKPREEQFNSTYRVVSVLTVLHQDWLNGKEYKCKVSNKGLPSSIEKTISKAKGQPREPQVYTLPPSQEEMTKNQVSLTCLVKGFYPSDIAVEWESNGQPENNYKTTPPVLDSDGSFFLYSRLTVDKSRWQEGNVFSCSVMHEALHNHYTQK | -0.099 |  |  |  |  |  |  |  |  |  |  |  |  |  |  |  |  |  |  |  |  |  |  |  |  |  |  |  |  |  |  |
| HHL-2 (Homo sapiens), P07307 (protein) MAKDFQDIQQLSSEENDHPFHQGEGPGTRRLNPRRGNPFLKGPPPAQPLAQRLCSMVCFSLLALSFNILLLVVICVTGSQSEGHRGAQLQAELRSLKEAFSNFSSSTLTEVQAISTHGGSVGDKITSLGAKLEKQQQDLKADHDALLFHLKHFPVDLRFVACQMELLHSNGSQRTCCPVNWVEHQGSCYWFSHSGKAWAEAEKYCQLENAHLVVINSWEEQKFIVQHTNPFNTWIGLTDSDGSWKWVDGTDYRHNYKNWAVTQPDNWHGHELGGSEDCVEVQPDGRWNDDFCLQVYRWVCEKRRNATGEVA |  | -0.497 | 2.08 | -0.68 | -0.334 | -0.68 | -0.451 | 6.72 | -0.536 | 0.043 | -0.52 | -0.728 | -0.474 | -0.539 | 3.54 | 3.17 | -0.012 | -0.677 | 2.8 | -0.738 | -0.028 | 2.39 | 3.56 | -0.075 | 0.012 | -0.847 | 0.34 | -0.539 | 2.18 | 3.59 | 0.721 |
